# According to PubChem BioAssay (NCI):
# The panel holds about 83,000 compounds, 20% with a hit somewhere; the sample as a whole holds those more often.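 Compound tested at a single concentration for 48 hours in 96-well plates; a percent growth value below 10 was scored as active.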 Active and inactive are the calls of the source.
# Tested on: OVCAR-3 ovarian
# Assay: NCI-60 one-dose screen, 48 h (100 = growth as untreated, 0 = no growth, -100 = all killed)
# Settings: 10 µM unless noted
row,SMILES,growth
1,Cc1cc(N2CCOCC2)nc(N[C@@H]2CCC[C@H](Nc3ccnc4cc(Cl)ccc34)C2)n1,22.6% (inactive)
2,COc1ccc(C2CC(c3ccc4ccccc4c3)=NN2/C=C2\SC(=S)N(NC(=O)Cc3ccccc3Nc3c(Cl)cccc3Cl)C2=O)cc1 (stereo unspecified),2.15% (active)
3,CCC([N+](=O)[O-])S(=O)(=O)c1ccc(C)cc1 (stereo unspecified),150% (inactive)
4,COc1ccc(/C=C2\Oc3cc(OCCCCN4CCCC4)ccc3C2=O)cc1,94.3% (inactive)
5,NC(=NCCCC1(c2ccccc2)CCCC1)Nc1ccc(Cl)cc1,60.8% (inactive)
6,COc1ccc(/C=C\c2cc(OC)c(OC)c(OC)c2)cc1OCC(=O)Nc1ccc2nc(C)sc2c1,41.6% (inactive)
7,COc1ccc(C(=O)COc2ccc(/C=C3\COc4ccc(OC)cc4C3=O)cc2)cc1,104% (inactive)
8,COc1cc(C2CC(=O)c3ccccc3N2)cc(OC)c1OC (stereo unspecified),110% (inactive)
9,Cc1cc(N2CCN(c3ccnc4cc(Cl)ccc34)CC2)nc(N2CCOCC2)n1,85.9% (inactive)
10,Cn1ncc2c(=O)nc3c(-c4ccccc4)n[nH]n3c21,95.4% (inactive)
11,CC(C)CC1C(=O)N2CCC[C@H]2C2(O)O[C@](NC(=O)C3C=C4c5cccc6[nH]c(Br)c(c56)C[C@H]4N(C)C3)(C(C)C)C(=O)N12 (stereo partly specified),61.5% (inactive)
12,O=C(Cc1ccc(/C=C/C(=O)c2ncc[nH]2)cc1)Nc1ccc(F)cc1,2.36% (active)
13,COc1cc(-c2nn(C)nc2-c2cc3ccccc3s2)cc(OC)c1OC,0.446% (active)
14,CCOc1ccc(-n2nc(C(=O)Nc3ccccc3)nc2-c2cc(OC)c(OC)c(OC)c2)cc1,43.2% (inactive)
15,Nc1n[nH]c2ccc([C@@H]3Nc4cc5c(cc4[C@H]4C6CCC(C6)[C@@H]34)C(=O)NC5)cc12 (stereo partly specified),-3.29% (active)
16,COc1cccc(-c2nc(SCC(=O)Nc3ccc(C(=O)/C=C/c4ccc(OC)c(OC)c4)cc3)[nH]c(=O)c2C#N)c1,83.6% (inactive)
17,CCCn1c(=O)[nH]c(N)c([C@H]2c3ccccc3Oc3[nH]c(=O)n(CCC)c(=O)c32)c1=O,13.8% (inactive)
18,O=C1CC[C@H](c2ccc(O)c3c2C(=O)[C@@H]2O[C@@H]2C3=O)c2cccc(O)c21,-9.05% (active)

row,SMILES,growth
1,Cc1cn2c(/C=C3/C(=O)Nc4c3ccc3ccccc43)c(C(F)(F)F)nc2s1,-1.83% (active)
2,O=c1nc2oc3ccc4ccccc4c3cc-2s1,6% (active)
3,Cn1c(=O)[nH]c(=O)c2nc(CCC(=O)NCCC(=O)O)c(=O)[nH]c21,113% (inactive)
4,COc1cc(C(=O)Oc2ccccc2OC(=O)c2cc(OC)c(OC)c(OC)c2)cc(OC)c1OC,97.7% (inactive)
5,O=C1/C(=C/c2ccccc2O)N=C2SCCCN12,92.9% (inactive)
6,CC(C)(C)CC(C)(C)c1ccc(OCCOCC[N+](C)(C)Cc2ccccc2)cc1,-35% (active)
7,O=Nc1c(O)c(Cl)cc2ccccc12,67.3% (inactive)
8,COc1cc(Nc2cc(C)nc(N3CCN(c4ccnc5cc(Cl)ccc45)CC3)n2)cc(OC)c1,6.15% (active)
9,C=C1c2nc3ccccc3n2C=C(c2cccc(Cl)c2)N1Cc1ccc(OC)cc1,-28.1% (active)
10,CN(CCCCCl)P(=O)(OCc1ccc([N+](=O)[O-])o1)C(F)(F)c1ccc(CC(=O)NC[C@@H](O)/C=C\[C@@H](O)[C@H](CO)Cc2ccccc2)cc1 (stereo partly specified),107% (inactive)
11,CCNc1ncnc2c1cnn2C1CCCO1 (stereo unspecified),111% (inactive)
12,O=C(COc1ccc(-c2nc3cc(Cl)c(Cl)cc3[nH]2)cc1)N=Nc1c(O)[nH]c2ccccc12,-54.9% (active)
13,O=C(CN(C(=O)Cn1c(=O)n2nnnc2c2ccccc21)c1ccccc1C(F)(F)F)Nc1ccc(C(F)(F)F)cc1,110% (inactive)
14,CCCCCCN(CCCCCC)C(=N)c1ccnc2ccccc12,69.3% (inactive)
15,CN1CCN(c2nc(NCCCCNc3ccnc4cc(Cl)ccc34)c3ccccc3n2)CC1,76.6% (inactive)
16,CC(=O)O[C@H]1[C@@H]2OC(=O)C(CSc3ccccc3)[C@@H]2C[C@H]2O[C@]2(C)CC/C=C(\C)CCC[C@@H]1C (stereo partly specified),-9.73% (active)
17,COc1ccc(CN2c3ccccc3Oc3ccccc32)cc1F,43.1% (inactive)
18,Nc1ccc(-c2cc3c(Nc4ccc(Oc5cccc(C(F)(F)F)c5)c(Cl)c4)ncnc3s2)cc1,56.6% (inactive)
